Among the data in PubChem BioAssay (NCI) are growth values, retold here.

Compounds without any hit were thinned out: in the full panel of roughly 83,000, 20% have a hit.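 Treatment: one concentration, 48 hours, 96-well format. Scoring: percent growth, with anything below 10 considered active.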 Active and inactive are the calls of the source.

This experiment deals with MDA-MB-468 breast. Put plainly: NCI-60 one-dose screen, 48 h (100 = growth as untreated, 0 = no growth, -100 = all killed). The settings on record: 10 µM unless noted.
With `CSc1nc2ccccc2cc1/C=C1/C=C(c2ccccc2)NC1=O`, the growth was 61.6% (inactive).
The value for `c1ccc(CCn2nnc3c(Nc4ccc(N5CCOCC5)cc4)ncnc32)cc1` was 76% (inactive); that for `O=C(O)/C=C/C(=O)Nc1cccc(Cn2nnc3cc(Cl)c(Cl)cc32)c1` was 94.2% (inactive); that for `Cc1cccc(/C=C/c2c(C(=O)/C=C/c3ccccc3)c(C)nc3ccccc23)c1` was -51.1% (active).
As for `OC(COc1ccccc1Cl)CN1CCN(c2ccc(Cl)cc2)CC1` (stereo not given), the figure is 95.7% (inactive).
As for `O=C(Nc1ccc(N2CCNCC2)cc1)c1[nH]ncc1Nc1ncnc2sc3c(c12)CCC3`, the figure is -83.5% (active); as for `O=C1CSC(c2ccccc2O)N1c1nnc(Cn2cnnc2)o1` (stereo not given), 96.2% (inactive).
Take `O=C1OC(/C=C/c2ccccc2)=NC/1=C/c1ccccc1[N+](=O)[O-]`: the growth was 101% (inactive).
The value for `COC(=O)/C=C/c1cc(O)c2oc(-c3ccc(O)c(O)c3)c(C(=O)OC)c2c1` was 26.7% (inactive).
As for `COc1ccc(C(=O)c2cc3c(N)c(C(=O)Nc4cccc5ccccc45)sc3nc2C)cc1`, the figure is -0.26% (active); as for `COc1ccc(-c2cncnc2N)cc1OC`, 116% (inactive).
As for `N/C(=N\C(N)=N\c1nc2ccccc2s1)c1ccc(C(F)(F)F)cc1`, the figure is 107% (inactive); as for `CCCCCOc1ccc(C(=O)/C(Br)=C/C(=O)O)cc1`, 89.2% (inactive).
For the molecule `CCCCC(=O)OCC1OC(n2cnc3c(=S)nc[nH]c32)C(OC(=O)CCCC)C1OC(=O)CCCC` (stereo not given), the growth is 67.4% (inactive).
With `CCCCc1ccc(NC(=O)C(F)(F)F)cc1`, the growth is 109% (inactive).
The value for `CCOC(=O)/C(=C/c1ccccc1)C(=O)c1ccccc1` was 85.6% (inactive); that for `COc1cc(-c2csc(NC(=O)c3cc(-n4cnc(C)c4)cc(C(F)(F)F)c3)n2)cc(OC)c1OC` was 78.4% (inactive); that for `O=C(Cc1cccc2ccccc12)N/N=C/c1ccc2c(c1)CCC2` was 72.3% (inactive).
As for `Cc1nc2sc(C(=O)Nc3cccc(Cl)c3C)c(N)c2cc1C(=O)/C=C/c1ccccc1`, the figure is 4.69% (active); as for `c1ccc(COCC[P+](c2ccccc2)(c2ccccc2)c2ccccc2)cc1`, -10.4% (active); as for `COc1cc(C)c(C2C(C#N)=C(N)Oc3n[nH]c(-c4cccs4)c32)cc1C(C)C` (stereo not given), 101% (inactive).
The value for `c1cn2cc(-c3ccc4cn[nH]c4c3)nc(Nc3ccc(N4CCOCC4)cc3)c2n1` was 61.8% (inactive).
`COc1ccc(/C=N/Nc2cc(=O)[nH]c3ccc(Cl)cc23)cc1`: the growth was 78% (inactive).
As to `C[C@H](CCC[C@H](C)OS(=O)(=O)c1ccccc1)OS(=O)(=O)c1ccccc1`, the growth is 110% (inactive).
As for `COc1cc2nc(Cl)nc(Nc3cccc(C(=O)/C=C/c4ccc(F)cc4)c3)c2cc1OC`, the figure is 74.3% (inactive).
As for `NC(=O)c1cnc(Nc2cccc(N)c2)nc1NCCCNC(=O)C1CCC1`, the figure is 52.9% (inactive); as for `CN1CCCC1=Nc1ccccc1`, 107% (inactive); as for `COc1ccc(OC)c([N+](=O)[O-])c1C=O`, 81.9% (inactive).
The value for `COc1cc(C2CC(c3ccc4c(c3)OCO4)=NN2C=O)cc(OC)c1OC` (stereo not given) was -12.7% (active).
`Cc1ccc(CS/C(=C\c2ccc([N+](=O)[O-])cc2)C(=O)c2ccc(F)cc2)cc1`: the growth is 81.1% (inactive).
As for `Cc1[nH]c(=O)[nH]c(=O)c1CCSSCCc1c(C)[nH]c(=O)[nH]c1=O`, the figure is 105% (inactive); as for `N#CC[C@H](C1CCCC1)n1cc(-c2ncnc3[nH]ccc23)cn1`, 71.3% (inactive); as for `Cc1cc(N2CCCCC2)nc(NCc2cc(Nc3ccnc4cc(Cl)ccc34)ccc2F)n1`, -60.3% (active).
As for `Cn1c(-c2ccc(Br)cc2)c(O)c(=O)c2c(F)cccc21`, the figure is 39.7% (inactive); as for `COc1cc(NCCN(CC(C)C)C2CCCC2)c2ncccc2c1`, -13.9% (active); as for `CCCCC1CCCC12NC(=O)NC2=O` (stereo not given), 112% (inactive).
The value for `CCOC(=O)c1cnc2c(N=Nc3ccc(OC)cc3)c(N)nn2c1N` was 116% (inactive).
In the case of `CCOC(=O)CNC(=O)CCCCSc1ncnc2nc[nH]c12`, the growth is 95.4% (inactive).
With `O=C(COc1cc(O)c2c(=O)cc(-c3ccccc3)oc2c1)Nc1ccccc1`, the growth is 103% (inactive).
As for `O=C1CCC(N2C(=O)c3cccc(NCCCC4CCN(CCNC(=O)c5cc6c(o5)C(=O)c5ccccc5C6=O)CC4)c3C2=O)C(=O)N1` (stereo not given), the figure is -73.9% (active).
